Our source for the outcome values is PubChem BioAssay (EPA / NIEHS).

Records with an inconclusive call do not appear. The source made the active and inactive calls. The calls were made as follows: active = hit-call score of the fitted dose curve at least 0.9, where 1 is the maximum; inconclusive = response in the unintended direction; inactive = score below 0.9.

Oxysterols receptor LXR-beta (Homo sapiens), sequence (P55055 whole entry, looked up, the tested form may be a part): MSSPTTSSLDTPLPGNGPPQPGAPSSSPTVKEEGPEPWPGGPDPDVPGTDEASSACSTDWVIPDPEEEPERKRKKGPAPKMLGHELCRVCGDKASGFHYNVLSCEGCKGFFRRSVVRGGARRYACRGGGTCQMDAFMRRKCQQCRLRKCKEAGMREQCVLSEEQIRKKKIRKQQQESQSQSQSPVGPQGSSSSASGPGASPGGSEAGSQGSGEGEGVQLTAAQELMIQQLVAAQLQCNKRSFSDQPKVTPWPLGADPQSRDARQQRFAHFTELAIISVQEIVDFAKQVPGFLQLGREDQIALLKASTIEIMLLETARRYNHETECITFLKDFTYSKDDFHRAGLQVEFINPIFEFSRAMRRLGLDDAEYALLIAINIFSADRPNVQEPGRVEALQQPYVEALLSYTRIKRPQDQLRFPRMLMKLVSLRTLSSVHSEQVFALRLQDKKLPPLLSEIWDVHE
Hepatocyte nuclear factor 4-alpha (Homo sapiens), sequence (P41235 whole entry, looked up): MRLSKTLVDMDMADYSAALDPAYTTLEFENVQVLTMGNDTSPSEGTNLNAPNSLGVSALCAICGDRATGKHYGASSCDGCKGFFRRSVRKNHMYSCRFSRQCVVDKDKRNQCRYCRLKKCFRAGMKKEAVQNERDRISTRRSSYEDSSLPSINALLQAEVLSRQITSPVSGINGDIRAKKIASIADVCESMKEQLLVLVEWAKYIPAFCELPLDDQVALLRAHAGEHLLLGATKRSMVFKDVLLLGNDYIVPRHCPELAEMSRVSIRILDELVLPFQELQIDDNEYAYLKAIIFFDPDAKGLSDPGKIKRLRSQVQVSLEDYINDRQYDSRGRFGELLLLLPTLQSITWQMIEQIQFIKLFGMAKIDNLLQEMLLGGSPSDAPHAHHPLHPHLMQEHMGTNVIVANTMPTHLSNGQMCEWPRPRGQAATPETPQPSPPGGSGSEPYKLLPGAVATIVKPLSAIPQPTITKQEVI

The first experiment concerns the target Oxysterols receptor LXR-beta (Homo sapiens) (UniProt P55055). In words: ATG_LXRb_TRANS: Attagene TRANS-FACTORIAL HepG2 Assay for human Liver X Receptor beta (LXRb) (AID 2282981). To be noted: HepG2 Attagene TRANS GAL4-LXRb reporter, mRNA. Summed up:
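Readout: fluorescent reporter mRNA fragments resolved by capillary electrophoresis after RT-PCR. System: transiently transfected human HepG2, exogenous LXRb-Gal4 chimera driving GAL4-UAS reporter, 24 h dosing. Activity fitted upward against DMSO baseline.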
As to `CC1OC1C1CCC2(C)OC2C1` (stereo not given), the compound was called inactive.
Turning to `c1ccc(-c2ccccn2)nc1`, the compound was called inactive.
The same measure, in the same setting: then `CC1(C)O[C@@H]2C[C@H]3[C@@H]4C[C@H](F)C5=CC(=O)C=C[C@]5(C)[C@@]4(F)[C@@H](O)C[C@]3(C)[C@]2(C(=O)CO)O1`, with “inactive”; and `CC(=O)OC1C2(C)CCC(C2)C1(C)C` (stereo not given), with “inactive”; and `CCCCCCCOC(=O)CCC`, with “inactive”.
On the same count and under the same terms, the result for `CCOC(=O)Cc1cccc2ccccc12` reads “inactive”.
Still for that read-out and setting: the result for `C=C(C)C(=O)OCCO` reads “inactive”.
For `CC(=O)OCCC1CCCCC1`, the compound was classed as inactive.
Same read-out and setting: the result for `CC(=O)[C@H]1[C@H](C#N)C[C@H]2[C@@H]3CC=C4C[C@@H](O)CC[C@]4(C)[C@H]3CC[C@@]21C` reads “inactive”; that for `CCCCC/C=C\CCC=O`, “inactive”.
On to `Nc1ccc(N=Nc2ccccc2)c(N)n1`, for which the call was inactive.
The same measure, in the same setting: then `C=CC(C)(CCC=C(C)C)OC(=O)CC(C)C` (stereo not given), with “inactive”.
The same measure, in the same setting: the result for `CC(C)(C)c1ccc(N)cc1` reads “inactive”.
Same read-out and setting: then `O=C(c1ccccc1)c1ccc(O)c(O)c1O`, with “inactive”.
For `Nc1ccc2cc3ccccc3cc2c1`, the compound was called inactive.
Still for that read-out and setting: then `CN(C)CCCN(C)C`, with “inactive”.
Still for that read-out and setting: then `Cc1ccc([N+](=O)[O-])cc1S(=O)(=O)O`, with “inactive”; and `COc1cc(NC(=O)CC(C)=O)c(OC)cc1Cl`, with “inactive”; and `CNC(=S)NN`, with “inactive”.
Same read-out and setting: then `O=C(O)CCCC[C@@H]1SC[C@@H]2NC(=O)N[C@@H]21`, with “inactive”.
For `CCCOC(=O)CCCCC(=O)OCCC`, the compound was classed as inactive.
The same measure, in the same setting: the result for `C=C(C)CCO` reads “inactive”; that for `C=C[Si](C)(C)O[Si](C)(C)C=C`, “inactive”.
Same read-out and setting: then `CC(C)(C)C1CCCCC1=O` (stereo not given), with “inactive”; and `C[C@]12CCC(=O)C=C1CC[C@@H]1[C@@H]2C(=O)C[C@@]2(C)[C@H]1CC[C@]2(O)C(=O)CO`, with “inactive”.
Still for that read-out and setting: the result for `CC1(C)O[C@@H]2C[C@H]3[C@@H]4C[C@H](F)C5=CC(=O)CC[C@]5(C)[C@H]4[C@@H](O)C[C@]3(C)[C@]2(C(=O)CO)O1` reads “inactive”; that for `O=C1c2ccccc2C(=O)C1c1nc2ccccc2c(Br)c1O`, “inactive”.
Consider `O=C(Nc1ccccc1)c1ccccc1O`, for which the result was inactive.
Still for that read-out and setting: then `CC=CC(=O)N(CC)c1ccccc1C`, with “inactive”; and `CC(=O)OCC(=O)[C@@]12N=C(C)O[C@@H]1C[C@H]1[C@@H]3CCC4=CC(=O)C=C[C@]4(C)[C@H]3[C@@H](O)C[C@@]12C`, with “inactive”.
As for `CCC(C)OC(=O)c1ccc(O)cc1` (stereo not given), the outcome was inactive.
On the same count and under the same terms, then `CCCCCCCCCCCCCCCC(=O)OCC`, with “inactive”; and `O=c1[nH]nc(-c2ccc([N+](=O)[O-])o2)o1`, with “inactive”.
On the same count and under the same terms, the result for `O=c1cc(-c2ccccc2)oc2ccccc12` reads “inactive”; that for `CC(=O)NS(=O)(=O)c1ccc(N)cc1`, “inactive”.
With `CCCCCC/C=C/C=O`, the compound was classed as inactive.
`O=C1CCCN1CCO`: the call was inactive.
Regarding `C=C(C)c1cccc(C(C)(C)N=C=O)c1`, the compound was called inactive.

The next experiment concerns the target Hepatocyte nuclear factor 4-alpha (Homo sapiens) (UniProt P41235). Nature of the experiment: ATG_HNF4a_TRANS: Attagene TRANS-FACTORIAL HepG2 Assay for human Hepatocyte Nuclear Factor 4 alpha (HNF4a) (AID 2282982). The conditions noted are these: HepG2 HNF4a transactivation reporter, mRNA readout. The method, boiled down: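 Transient MRTU transfection of HepG2, 24 h dosing. Readout: reporter mRNA via RT-PCR + capillary electrophoresis, fluorescence; activity fit upward relative to DMSO control.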
Turning to `CC1OC1C1CCC2(C)OC2C1` (stereo not given), the call was inactive.
In the case of `c1ccc(-c2ccccn2)nc1`, the call was inactive.
As to `CC(=O)OC1C2(C)CCC(C2)C1(C)C` (stereo not given), the result was inactive.
For the compound `C=C(C)C(=O)OCCO`, the result was inactive.
The same measure, in the same setting: the result for `C=CC=CC=CCCCCC` reads “inactive”.
Turning to `Nc1ccc(N=Nc2ccccc2)c(N)n1`, the result was inactive.
For `O=C(c1ccccc1)c1ccc(O)c(O)c1O`, the call was inactive.
For the compound `Cc1ccc([N+](=O)[O-])cc1S(=O)(=O)O`, the compound was called inactive.
Take `CCCOC(=O)CCCCC(=O)OCCC`: the outcome was inactive.
The same measure, in the same setting: the result for `C=C[Si](C)(C)O[Si](C)(C)C=C` reads “inactive”; that for `CCCCCCCCCCCCCCCCCC#N`, “inactive”.
The same measure, in the same setting: the result for `CC(C)(C)C1CCCCC1=O` (stereo not given) reads “inactive”; that for `C[C@]12CCC(=O)C=C1CC[C@@H]1[C@@H]2C(=O)C[C@@]2(C)[C@H]1CC[C@]2(O)C(=O)CO`, “inactive”.
Still for that read-out and setting: the result for `O=C(Nc1ccccc1)c1ccccc1O` reads “inactive”; that for `CC=CC(=O)N(CC)c1ccccc1C`, “inactive”.
Turning to `CCC(C)OC(=O)c1ccc(O)cc1` (stereo not given), the outcome was inactive.
For `O=c1[nH]nc(-c2ccc([N+](=O)[O-])o2)o1`, the outcome was inactive.
The same measure, in the same setting: the result for `O=c1cc(-c2ccccc2)oc2ccccc12` reads “inactive”; that for `CC(=O)NS(=O)(=O)c1ccc(N)cc1`, “inactive”.
Still for that read-out and setting: the result for `CCCCCC/C=C/C=O` reads “inactive”.
On to `C=C(C)c1cccc(C(C)(C)N=C=O)c1`, for which the outcome was inactive.

System in a further experiment: not listed separately
In words: ATG_M_06_TRANS: Attagene TRANS-FACTORIAL HepG2 Assay for M06 Transcription Factor (Internal Marker) (AID 2282983).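 Also: reporter transcript level by RT-PCR then capillary electrophoresis fluorescence.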 The conditions noted are these: HepG2 Attagene TRANS M06 internal marker reporter. Summed up:
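Background control endpoint: reporter mRNA from transiently transfected HepG2 after 24 h dosing, detected by RT-PCR with capillary electrophoresis fluorescence. Analysed for gain versus DMSO.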
In the case of `c1ccc(-c2ccccn2)nc1`, the compound was classed as inactive.
On to `CC1(C)O[C@@H]2C[C@H]3[C@@H]4C[C@H](F)C5=CC(=O)C=C[C@]5(C)[C@@]4(F)[C@@H](O)C[C@]3(C)[C@]2(C(=O)CO)O1`, for which the compound was called inactive.
The same measure, in the same setting: the result for `CC(=O)OC1C2(C)CCC(C2)C1(C)C` (stereo not given) reads “inactive”; that for `CCCCCCCOC(=O)CCC`, “inactive”; that for `C=C(C)C(=O)OCCO`, “inactive”.
Turning to `C=CC=CC=CCCCCC`, the compound was called inactive.
The same measure, in the same setting: the result for `CC(=O)[C@H]1[C@H](C#N)C[C@H]2[C@@H]3CC=C4C[C@@H](O)CC[C@]4(C)[C@H]3CC[C@@]21C` reads “inactive”.
Take `Nc1ccc2cc3ccccc3cc2c1`: the call was inactive.
As to `CN(C)CCCN(C)C`, the compound was called inactive.
Turning to `C=C(C)CCO`, the call was inactive.
Still for that read-out and setting: then `C=C[Si](C)(C)O[Si](C)(C)C=C`, with “inactive”.
On the same count and under the same terms, then `CCCCCCCCCCCCCCCCCC#N`, with “inactive”; and `CC(C)(C)C1CCCCC1=O` (stereo not given), with “inactive”.
The same measure, in the same setting: then `C[C@]12CCC(=O)C=C1CC[C@@H]1[C@@H]2C(=O)C[C@@]2(C)[C@H]1CC[C@]2(O)C(=O)CO`, with “inactive”; and `CC1(C)O[C@@H]2C[C@H]3[C@@H]4C[C@H](F)C5=CC(=O)CC[C@]5(C)[C@H]4[C@@H](O)C[C@]3(C)[C@]2(C(=O)CO)O1`, with “inactive”; and `O=C(Nc1ccccc1)c1ccccc1O`, with “inactive”.
As to `CCC(C)OC(=O)c1ccc(O)cc1` (stereo not given), the call was inactive.
As for `O=c1[nH]nc(-c2ccc([N+](=O)[O-])o2)o1`, the call was inactive.
In the case of `O=c1cc(-c2ccccc2)oc2ccccc12`, the outcome was inactive.
`CC(=O)NS(=O)(=O)c1ccc(N)cc1`: the compound was classed as inactive.
As to `C=C(C)c1cccc(C(C)(C)N=C=O)c1`, the compound was called inactive.
